Reference: PubChem BioAssay (NCI)
This is part of a sample that, as a whole, favours compounds with a hit. Of some 83,000 tested, about 20% had one in any assay.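 48-hour exposure, single concentration, 96-well plates; percent growth endpoint where 0 means no net growth. Active: below 10.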 Unmarked numbers belong to inactive results. Calls of active or inactive are those of the source.

Assays:
Assay in all cases: NCI-60 one-dose screen, 48 h (100 = growth as untreated, 0 = no growth, -100 = all killed)
Settings in all cases: 10 µM unless noted
NCI-H23 lung = tested on: NCI-H23 lung
NCI-H226 lung = tested on: NCI-H226 lung
NCI-H322M lung = tested on: NCI-H322M lung
HOP-62 NSCLC = tested on: HOP-62 NSCLC
NCI-H460 lung = tested on: NCI-H460 lung
NCI-H522 lung = tested on: NCI-H522 lung
A549/ATCC NSCLC = tested on: A549/ATCC NSCLC
786-0 renal = tested on: 786-0 renal
COLO 205 colon = tested on: COLO 205 colon

Structure (SMILES): COc1ccc(C2CC(c3ccc(Nc4nc(NCCO)nc(N5CCOCC5)n4)cc3)=Nc3c(N)nc(N)nc3N2)cc1 (stereo not drawn)
- growth (NCI-H23 lung): 99.1%
- growth (NCI-H226 lung): 94.8%
- growth (NCI-H322M lung): 95%
- growth (HOP-62 NSCLC): 108%
- growth (NCI-H460 lung): 110%
- growth (NCI-H522 lung): 95.6%
- growth (A549/ATCC NSCLC): 104%
- growth (786-0 renal): 97.3%
- growth (COLO 205 colon): 109%

Structure (SMILES): CC(C)(C)n1nnnc1C(Nc1cccc2c1OCO2)c1cc2cccc3ccc4cccc1c4c32 (stereo not drawn)
- growth (NCI-H23 lung): 87.4%
- growth (NCI-H226 lung): 82.2%
- growth (NCI-H322M lung): 96%
- growth (HOP-62 NSCLC): 98.8%
- growth (NCI-H460 lung): 88.8%
- growth (NCI-H522 lung): 78.8%
- growth (A549/ATCC NSCLC): 81.3%
- growth (786-0 renal): 93.2%
- growth (COLO 205 colon): 103%

Structure (SMILES): CC(=O)N(C)C1CCc2c(sc(NC(=O)c3ccc(C(C)(C)C)cc3)c2C(N)=O)C1 (stereo not drawn)
- growth (NCI-H23 lung): 85.3%
- growth (NCI-H226 lung): 47.3%
- growth (NCI-H322M lung): 78.7%
- growth (HOP-62 NSCLC): 34.7%
- growth (NCI-H460 lung): 10.8%
- growth (NCI-H522 lung): 70.4%
- growth (A549/ATCC NSCLC): 39.8%
- growth (786-0 renal): 90.9%
- growth (COLO 205 colon): 103%

Structure (SMILES): CC(=O)c1cc(C(=O)N2c3ccccc3Sc3ccccc32)n2ccc3ccccc3c12
- growth (NCI-H23 lung): 62.8%
- growth (NCI-H226 lung): 45.4%
- growth (NCI-H322M lung): 61.8%
- growth (HOP-62 NSCLC): 42.4%
- growth (NCI-H460 lung): 30%
- growth (NCI-H522 lung): -38% (active)
- growth (A549/ATCC NSCLC): 50.3%
- growth (786-0 renal): 38.4%
- growth (COLO 205 colon): 36.3%

Structure (SMILES): CC(C)(C)c1ccc(C(=O)Nc2sc3c(c2C(N)=O)CCC(O)C3)cc1 (stereo not drawn)
- growth (NCI-H23 lung): 66.5%
- growth (NCI-H226 lung): 68.7%
- growth (NCI-H322M lung): 58.1%
- growth (HOP-62 NSCLC): 63%
- growth (NCI-H460 lung): 17%
- growth (NCI-H522 lung): 31.2%
- growth (A549/ATCC NSCLC): 39.6%
- growth (786-0 renal): 15.4%
- growth (COLO 205 colon): 6.84% (active)

Structure (SMILES): O=C1/C(=C/C=C/c2ccco2)SC(=S)N1C1CCCCC1
- growth (NCI-H23 lung): 91.3%
- growth (NCI-H226 lung): 105%
- growth (NCI-H322M lung): 97.4%
- growth (HOP-62 NSCLC): 102%
- growth (NCI-H460 lung): 95.7%
- growth (NCI-H522 lung): 75.9%
- growth (A549/ATCC NSCLC): 86.8%
- growth (786-0 renal): 106%
- growth (COLO 205 colon): 72.9%

Structure (SMILES): CCOc1cccc(-c2nc3sccn3c2-c2ccnc(S(C)(=O)=O)n2)c1
- growth (NCI-H23 lung): 99.1%
- growth (NCI-H226 lung): 94%
- growth (NCI-H322M lung): 93.1%
- growth (HOP-62 NSCLC): 100%
- growth (NCI-H460 lung): 76.8%
- growth (NCI-H522 lung): 98.9%
- growth (A549/ATCC NSCLC): 102%
- growth (786-0 renal): 103%
- growth (COLO 205 colon): 99.9%
